From PubChem BioAssay
For part of these data: Potency and affinity values are given separately. Calls of active or inactive are those of the source.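 Rule for the calls, unless noted: active = primary screen hit whose fluorescence ratio, in both repeats, exceeds the weak agonist control mean by 3 SD; inactive = the rest.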

Legend:
[1] = tested on: TRPC4 beta (transient receptor potential cation channel C4), mouse; test: TRPC4 cation channel opening, retest – cell-based, Fluo4 calcium, HEK293 TRPC4beta/mu-opioid, duplicates, 10 µM, confirmation (AID 2426;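 active = fluorescence ratio normalized to control raised more than 50% in primary screen plus both repeat runs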); settings: Fluo4 calcium fluorescence, at 10 µM; hits give high values
[2] = tested on: transient receptor potential cation channel C4 beta (TRPC4), mouse; test: TRPC4 cation channel opening, second retest – cell-based, second round, Fluo4, HEK293 TRPC4beta/mu-opioid, 1 µM, confirmation (AID 2461;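 active = primary screen active and over 50% activation in each of two duplicate runs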); settings: Fluo4 calcium fluorescence, at 1 µM; hits give high values
[3] = tested on: TRPC4 (transient receptor potential cation channel C4 beta), mouse; test: potentiation of DAMGO EC20 TRPC4 response – cell-based, second round, Fluo-4, HEK293 TRPC4beta/mu-opioid, 1 µM, confirmation (AID 2554); settings: DAMGO EC20, Fluo-4 calcium flux, at 1 µM; hits give high values
[4] = tested on: TRPC4 beta (transient receptor potential cation channel C4), mouse; test: potentiation of DAMGO EC20 TRPC4 response – cell-based, Fluo-4, HEK293 TRPC4beta/mu-opioid, confirmation (AID 2555;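 active = primary screen hit whose calcium fluorescence ratio, in both repeats, exceeds the weak agonist control mean by 3 SD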); settings: DAMGO EC20, Fluo-4 calcium flux, at 10 µM; hits give high values
[5] = target: Short transient receptor potential channel 4 (Mus musculus) (UniProt Q9QUQ5); test: blockers of DAMGO-evoked TRPC4 calcium flux – cell-based, Fluo4, HEK293 TRPC4beta/mu-opioid, confirmation (AID 2636;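 active = calcium signal cut by more than 3 SD below the full-agonist control yet still positive, in both repeats and the earlier primary screen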); settings: at 10 µM; hits give high values
[6] = target: Short transient receptor potential channel 4 (Mus musculus) (UniProt Q9QUQ5); test: blockers of DAMGO-evoked TRPC4 calcium flux – cell-based, second round, Fluo4, HEK293 TRPC4beta/mu-opioid, 1 µM, confirmation (AID 2637;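 active = calcium signal ratio cut to more than 3 SD under the fully stimulated control mean yet still positive, in both repeats and the primary screen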); settings: at 1 µM; hits give high values
[7] = target: Short transient receptor potential channel 4 (Mus musculus) (UniProt Q9QUQ5); test: calcium entry via TRPC4 opening agents – cell-based, HEK293 TRPC4/mu-opioid, Fluo-4 calcium, dose response (AID 434937;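 active = primary screen activator hit with a dose response curve and TRPC4 channel activation at any tested dose; inactive = no activation, no dose response, or not a primary hit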)
[8] = target: Short transient receptor potential channel 4 (Mus musculus) (UniProt Q9QUQ5); test: potentiation of DAMGO-evoked TRPC4 calcium signal – cell-based, HEK293 TRPC4/mu-opioid, Fluo-4 calcium, EC20 DAMGO, dose response (AID 434941;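 active = earlier screen potentiator hit that boosts the TRPC4 ion channel at some dose, with a dose response; inactive = no potentiation, no dose response, or not a prior hit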;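 note: calcium entry triggered by an EC20 dose of DAMGO at the co-expressed mu-opioid receptor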)
[9] = target: Short transient receptor potential channel 4 (Mus musculus) (UniProt Q9QUQ5); test: block of DAMGO-driven TRPC4 calcium entry – cell-based, HEK293 TRPC4/mu-opioid, Fluo-4 calcium, dose response (AID 434942;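 active = primary screen inhibitor hit that blocks the TRPC4 channel at some tested dose, yielding a dose curve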)
[10] = target: Short transient receptor potential channel 6 (Mus musculus) (UniProt Q61143); test: TRPC6 blockade by TRPC4 inhibitor hits – cell-based, HEK293, membrane potential dye, duplicate, selectivity assay for TRPC4 inhibitor project, confirmation (AID 434948;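 active = active in primary screen and both duplicates, each dropping signal beyond three positive-control SD with fluorescence still positive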); settings: HEK293 TRPC6, membrane potential dye fluorescence, at 10 µM, stimulated with maximal-effect acetylcholine; hits give high values
[11] = target: Short transient receptor potential channel 6 (Mus musculus) (UniProt Q61143); test: TRPC6 opening by TRPC4 activator hits – cell-based, HEK293, membrane potential dye, duplicate, selectivity assay for TRPC4 activator project, confirmation (AID 434950;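 active = membrane potential signal rise above negative control mean plus 3 SD in both duplicates, also active in the earlier TRPC4 screen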;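 for activation: 0% = buffer only wells and 100% = acetylcholine maximal-effect wells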); settings: HEK293 TRPC6, membrane potential fluorescence, at 10 µM; activation: hits give high values; outcome: activation
[12] = target: Short transient receptor potential channel 6 (Mus musculus) (UniProt Q61143); test: positive modulators of mouse TRPC6 channel – HEK293 cells, membrane potential dye, duplicate, selectivity assay for TRPC4 potentiator project, confirmation (AID 434952;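 active = compound raising the membrane signal above positive-control mean plus 3 SD in both repeats, and a primary screen hit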); settings: HEK293 TRPC6, membrane potential dye fluorescence, at 10 µM, maximal acetylcholine added after compound; hits give high values
[13] = target: Short transient receptor potential channel 4 (Mus musculus) (UniProt Q9QUQ5); test: calcium flux activators in TRPC4/5HT1a cells, counter-screen for TRPC4 activator project, cell-based, second counter screen, HEK293 TRPC4/5HT1a, Fluo-4 (AID 434977;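 active = calcium signal rise above buffer-control mean plus 5 SD in both duplicates, and also a hit in the primary screen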); settings: Fluo-4 calcium flux, at 10 µM; hits give high values
[14] = serotonin-gated TRPC4 signal block – cell-based, second counter screen, HEK293 TRPC4/5HT1a, Fluo-4, counter-screen for TRPC4 inhibitor project, confirmation (AID 434978;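 active = primary screen active whose calcium signal fell more than 3 SD beyond the full-serotonin control mean in both duplicate plates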;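 note: serotonin given first at submaximal then at maximal dose after compound preincubation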); settings: Fluo-4 calcium flux, at 10 µM, serotonin added to trigger calcium flux; hits give high values
[15] = tested on: TRPC4 (mouse), co-expressed with 5HT1a in HEK293; test: enhancement of serotonin-evoked TRPC4 response – cell-based, second counter screen, HEK293 TRPC4/5HT1a, Fluo-4, counter-screen for TRPC4 potentiator project, confirmation (AID 434979;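 active = signal rise over 3 SD above mean of control wells given weak agonist, in both repeats and first screen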); settings: Fluo-4 calcium flux, at 10 µM, serotonin added at its EC20 dose; hits give high values
[16] = nonspecific calcium rise without TRPC4 – cell-based, HEK293 mu-opioid receptor line, counter-screen for TRPC4 activator project, confirmation (AID 449723;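 active = hit in primary screen, with calcium signal over 5 SD above buffer well mean in both duplicates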;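 note: counter screen cells carry the mu-opioid receptor alone and lack TRPC4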); settings: HEK293 mu-opioid cells, Fluo-4 calcium fluorescence, at 10 µM; hits give high values
[17] = nonspecific potentiation of DAMGO calcium response – cell-based, HEK293 mu-opioid receptor line, counter-screen for TRPC4 allosteric potentiator project, confirmation (AID 449724;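 active = calcium signal rise more than 3 SD above the low-dose agonist control mean, in both duplicate plates and the primary screen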); settings: HEK293 mu-opioid receptor cells, Fluo-4 calcium flux, at 10 µM, compound added before EC20 DAMGO stimulus; hits give high values

Short transient receptor potential channel 4 (Mus musculus), sequence (Q9QUQ5 whole entry, looked up): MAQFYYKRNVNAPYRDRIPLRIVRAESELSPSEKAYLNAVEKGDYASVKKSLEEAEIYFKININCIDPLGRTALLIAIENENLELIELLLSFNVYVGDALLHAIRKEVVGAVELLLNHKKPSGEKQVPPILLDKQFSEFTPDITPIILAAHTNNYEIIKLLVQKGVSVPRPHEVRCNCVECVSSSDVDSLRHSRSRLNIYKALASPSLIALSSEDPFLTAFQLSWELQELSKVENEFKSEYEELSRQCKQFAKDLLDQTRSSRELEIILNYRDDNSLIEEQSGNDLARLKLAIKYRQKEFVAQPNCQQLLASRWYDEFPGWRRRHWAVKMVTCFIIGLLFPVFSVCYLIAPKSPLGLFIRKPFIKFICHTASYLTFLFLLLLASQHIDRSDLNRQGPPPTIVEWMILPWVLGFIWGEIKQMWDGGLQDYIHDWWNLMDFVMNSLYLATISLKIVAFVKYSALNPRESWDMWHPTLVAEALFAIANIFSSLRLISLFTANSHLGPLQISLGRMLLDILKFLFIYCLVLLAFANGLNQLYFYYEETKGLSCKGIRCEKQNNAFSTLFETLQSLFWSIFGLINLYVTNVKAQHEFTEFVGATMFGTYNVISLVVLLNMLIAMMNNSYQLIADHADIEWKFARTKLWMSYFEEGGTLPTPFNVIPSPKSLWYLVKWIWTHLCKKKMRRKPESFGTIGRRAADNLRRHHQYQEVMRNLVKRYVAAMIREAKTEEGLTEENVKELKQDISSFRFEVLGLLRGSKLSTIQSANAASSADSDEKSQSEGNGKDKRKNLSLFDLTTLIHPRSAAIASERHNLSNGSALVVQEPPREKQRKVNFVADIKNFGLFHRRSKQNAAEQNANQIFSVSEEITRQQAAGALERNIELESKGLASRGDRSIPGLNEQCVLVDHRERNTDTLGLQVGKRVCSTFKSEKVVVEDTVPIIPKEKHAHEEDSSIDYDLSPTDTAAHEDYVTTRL
Short transient receptor potential channel 6 (Mus musculus), sequence (Q61143 whole entry, looked up): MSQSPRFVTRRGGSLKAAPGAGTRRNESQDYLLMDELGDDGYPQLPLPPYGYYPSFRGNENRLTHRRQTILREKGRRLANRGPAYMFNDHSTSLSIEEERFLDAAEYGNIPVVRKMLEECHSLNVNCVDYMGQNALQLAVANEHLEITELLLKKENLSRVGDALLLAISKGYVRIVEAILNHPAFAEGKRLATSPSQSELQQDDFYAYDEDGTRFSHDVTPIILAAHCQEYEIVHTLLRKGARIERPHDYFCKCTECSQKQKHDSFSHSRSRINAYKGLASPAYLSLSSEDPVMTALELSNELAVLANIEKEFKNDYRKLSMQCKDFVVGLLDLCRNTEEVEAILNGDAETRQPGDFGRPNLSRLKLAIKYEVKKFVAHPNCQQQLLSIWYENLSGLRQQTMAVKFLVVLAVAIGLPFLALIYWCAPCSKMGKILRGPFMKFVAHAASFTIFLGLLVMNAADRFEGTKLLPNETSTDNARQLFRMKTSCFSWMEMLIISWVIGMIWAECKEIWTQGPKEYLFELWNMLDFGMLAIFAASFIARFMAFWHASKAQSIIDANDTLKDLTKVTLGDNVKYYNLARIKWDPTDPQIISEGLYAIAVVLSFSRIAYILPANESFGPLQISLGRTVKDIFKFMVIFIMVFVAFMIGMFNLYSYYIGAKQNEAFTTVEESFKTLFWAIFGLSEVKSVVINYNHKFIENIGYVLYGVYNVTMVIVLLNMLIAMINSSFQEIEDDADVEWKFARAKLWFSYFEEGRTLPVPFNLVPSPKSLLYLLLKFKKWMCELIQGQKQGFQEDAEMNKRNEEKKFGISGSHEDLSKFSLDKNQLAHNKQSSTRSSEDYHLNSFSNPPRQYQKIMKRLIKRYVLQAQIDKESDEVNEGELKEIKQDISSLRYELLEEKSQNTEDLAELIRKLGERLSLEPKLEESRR

CCCN1CCC(NC(=O)Cc2cccc(C)c2)CC1
inactive: outcome [1] | outcome [2] | outcome [3] | outcome [4] | outcome [5] | outcome [6] | outcome [7] | outcome [8] | outcome [9] | outcome [10] | outcome [11] | outcome [12] | outcome [13] | outcome [14] | outcome [15] | outcome [16] | outcome [17]

Cc1ccc(CC(=O)NCC(c2ccco2)N(C)C)cc1C (stereo not given)
inactive: outcome [1] | outcome [2] | outcome [3] | outcome [4] | outcome [5] | outcome [6] | outcome [7] | outcome [8] | outcome [9] | outcome [10] | outcome [11] | outcome [12] | outcome [13] | outcome [14] | outcome [15] | outcome [16] | outcome [17]

CCSc1ccccc1C(=O)NCCc1ccccc1
inactive: outcome [1] | outcome [2] | outcome [3] | outcome [4] | outcome [5] | outcome [6] | outcome [7] | outcome [8] | outcome [9] | outcome [10] | outcome [11] | outcome [12] | outcome [13] | outcome [14] | outcome [15] | outcome [16] | outcome [17]

CCn1c(NCc2ccco2)nc2ccccc21
inactive: outcome [1] | outcome [2] | outcome [3] | outcome [5] | outcome [6] | outcome [7] | outcome [8] | outcome [9] | outcome [10] | outcome [11] | outcome [12] | outcome [13] | outcome [14] | outcome [16] | outcome [17]
active: potentiation [4] 8% | potentiation [15] 12.3%

Cc1oc(-c2ccc(Cl)cc2)nc1CN1CCC(C(=O)N2CCc3ccccc3C2)CC1
inactive: outcome [1] | outcome [2] | outcome [3] | outcome [5] | outcome [6] | outcome [7] | outcome [8] | outcome [9] | outcome [10] | outcome [11] | outcome [12] | outcome [13] | outcome [14] | outcome [16] | outcome [17]
active: potentiation [4] 16% | potentiation [15] 10.2%

CC(C)C(=O)N1CCN(c2ccccc2NC(=O)c2ccco2)CC1
active: inhibition [5] 84%
inactive: outcome [1] | outcome [2] | outcome [3] | outcome [4] | outcome [6] | outcome [7] | outcome [8] | outcome [9] | outcome [10] | outcome [11] | outcome [12] | outcome [13] | outcome [14] | outcome [15] | outcome [16] | outcome [17]

CC(Sc1nc2sc3c(c2c(=O)n1-c1ccccc1)CCCC3)C(=O)O (stereo not given)
inactive: outcome [1] | outcome [2] | outcome [3] | outcome [5] | outcome [6] | outcome [7] | outcome [8] | outcome [9] | outcome [10] | outcome [11] | outcome [12] | outcome [13] | outcome [14] | outcome [16] | outcome [17]
active: potentiation [4] 12% | potentiation [15] 22.2%

Cc1cc(Cl)cc(Cl)c1OCCCCN(C)C
active: potentiation [3] 22% | potentiation [4] 18% | potentiation [15] 23.9%
inactive: outcome [1] | outcome [2] | outcome [5] | outcome [6] | outcome [7] | outcome [8] | outcome [9] | outcome [10] | outcome [11] | outcome [12] | outcome [13] | outcome [14] | outcome [16] | outcome [17]

C/C(N)=C(/C#N)C(=O)COC(=O)C1CCC(C(C)(C)C)CC1 (stereo not given)
inactive: outcome [1] | outcome [2] | outcome [3] | outcome [4] | outcome [5] | outcome [6] | outcome [7] | outcome [8] | outcome [9] | outcome [10] | outcome [11] | outcome [12] | outcome [13] | outcome [14] | outcome [15] | outcome [16] | outcome [17]

Cn1c(C(=O)N[C@@H](C(=O)O)c2ccccc2)cc2cc(Cl)ccc21
inactive: outcome [1] | outcome [2] | outcome [3] | outcome [4] | outcome [5] | outcome [6] | outcome [7] | outcome [8] | outcome [9] | outcome [10] | outcome [11] | outcome [12] | outcome [13] | outcome [14] | outcome [15] | outcome [16] | outcome [17]

CN(C(=O)COC(=O)c1sc2ccccc2c1Cl)C1CCCCC1
active: potentiation [4] 36% | potentiation [15] 64.8%
inactive: outcome [1] | outcome [2] | outcome [3] | outcome [5] | outcome [6] | outcome [7] | outcome [8] | outcome [9] | outcome [10] | outcome [11] | outcome [12] | outcome [13] | outcome [14] | outcome [16] | outcome [17]

CCN(CC)CCSc1nnc2c3ccccc3n(Cc3ccccc3)c2n1
inactive: outcome [1] | outcome [2] | outcome [3] | outcome [4] | outcome [5] | outcome [6] | outcome [7] | outcome [8] | outcome [9] | outcome [10] | outcome [11] | outcome [12] | outcome [13] | outcome [14] | outcome [15] | outcome [16] | outcome [17]

O=[N+]([O-])c1ccc(C[n+]2cccc(O)c2)cc1
inactive: outcome [1] | outcome [2] | outcome [3] | outcome [4] | outcome [5] | outcome [6] | outcome [7] | outcome [8] | outcome [9] | outcome [10] | outcome [12] | outcome [13] | outcome [14] | outcome [15] | outcome [16] | outcome [17]
active: activation [11] 28.5%

CCCn1c(NCc2cc(OC)ccc2OC)nc2ccccc21
inactive: outcome [1] | outcome [2] | outcome [3] | outcome [4] | outcome [5] | outcome [6] | outcome [7] | outcome [8] | outcome [9] | outcome [10] | outcome [11] | outcome [12] | outcome [13] | outcome [14] | outcome [15] | outcome [16] | outcome [17]

CCOC(=O)C1CCCN(C(=O)CCCn2nnnc2CN2CCOCC2)C1 (stereo not given)
inactive: outcome [1] | outcome [2] | outcome [3] | outcome [4] | outcome [5] | outcome [6] | outcome [7] | outcome [8] | outcome [9] | outcome [10] | outcome [11] | outcome [12] | outcome [13] | outcome [14] | outcome [16] | outcome [17]
active: potentiation [15] 13.4%
